Potency and outcome data for twelve compounds are collected here from PubChem BioAssay (Tox21).

Assay [1] deals with Estrogen receptor beta (Homo sapiens) (UniProt Q92731). The assay is described as follows: qHTS assay to identify small molecule agonists of the estrogen receptor beta (ER-beta) signaling pathway (AID 1259377; active = well fitted activation curve with a large enough effect in the signal ratio in the repeat runs, not every such curve was filed as active; the % refers to the signal ratio). In short, it runs like this: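 Read-out: beta-lactamase FRET fluorescence. Cell line: ER-beta-UAS-bla HEK293T in 2% charcoal-stripped FBS. Exposure: 16 hr at 37C. Substrate step: 2 h at room temperature.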
Chain of Estrogen receptor beta (Homo sapiens) (Q92731 whole entry, looked up): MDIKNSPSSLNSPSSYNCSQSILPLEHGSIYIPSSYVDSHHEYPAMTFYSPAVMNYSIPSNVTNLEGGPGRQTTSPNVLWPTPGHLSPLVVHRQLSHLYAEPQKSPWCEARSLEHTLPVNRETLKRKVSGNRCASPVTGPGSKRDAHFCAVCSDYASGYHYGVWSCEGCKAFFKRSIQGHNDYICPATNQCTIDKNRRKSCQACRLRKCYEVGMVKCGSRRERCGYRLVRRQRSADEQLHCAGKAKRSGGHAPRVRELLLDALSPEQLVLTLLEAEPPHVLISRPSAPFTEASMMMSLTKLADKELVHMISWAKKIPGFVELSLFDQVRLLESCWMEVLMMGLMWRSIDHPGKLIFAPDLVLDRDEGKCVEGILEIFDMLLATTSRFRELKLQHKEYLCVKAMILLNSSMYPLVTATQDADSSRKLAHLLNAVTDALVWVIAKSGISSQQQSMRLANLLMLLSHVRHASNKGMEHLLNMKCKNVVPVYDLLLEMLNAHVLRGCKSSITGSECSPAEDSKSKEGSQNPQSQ
(In qHTS, concentration-response curves come from the screen itself.)

Assay [2] is described as follows: qHTS assay to identify small molecule agonists of the androgen receptor (AR) signaling pathway in the presence of an antagonist - cell viability counter screen (AID 1259379). Also: nearly all actives have a fitted effect of over 25% in size. Also: potency is read from the fitted curve at half-maximal effect. The procedure, abridged:
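In MDA-kb2 cells (human breast carcinoma, MMTV-luciferase), compounds at 15 concentrations plus 3.0uM nilutamide; 16 hr, 37C, 0% CO2; CellTiter-Fluor fluorescence read for viability.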

Assay [3] can be described thus: qHTS assay to identify small molecule agonists of the estrogen receptor beta (ER-beta) signaling pathway - cell viability counter screen (AID 1259380). Also: nearly all actives have a fitted effect of over 30% in size. Also: potency is read from the fitted curve at half-maximal effect. In short, it runs like this:
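Viability of ER-beta-UAS-bla HEK293T cells was determined by CellTiter-Glo luminescence following 16 hr treatment with test compounds at 37C.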

Assay [4] has as its target Androgen receptor (Homo sapiens) (UniProt P10275). The assay is described as follows: qHTS assay to identify small molecule agonists of the androgen receptor (AR) signaling pathway in the presence of an antagonist (AID 1259381; calls by dose curve; also: nearly all actives have a fitted effect of over 15% in size). In short, it runs like this: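 Here, 15-concentration compound series were pin-transferred onto MDA-kb2 MMTV-luciferase cells already dosed with nilutamide (3.0uM final). After 16hr at 37C, ONE-Glo was added and luminescence read 30min later at room temperature.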

The target in assay [5] is Estrogen receptor (Homo sapiens) (UniProt P03372). Briefly: qHTS assay to identify small molecule agonists of the estrogen receptor alpha (ER-alpha) signaling pathway in the presence of an antagonist (AID 1259383; calls by dose curve; also: nearly all actives have a fitted effect of over 15% in size; also: potency is read from the fitted curve at half-maximal effect; as to activation: top concentration of the series differs between compounds). The procedure, abridged: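 In VM7Luc4E2 cells, 4,000 per well, compounds at 15 concentrations were co-incubated 22hr at 37C with 10.0nM final ICI-182,780. Luminescence from the stably transfected 4×ERE-luciferase reporter was recorded 30min after ONE-Glo addition.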
Chain of Estrogen receptor (Homo sapiens) (P03372 whole entry, looked up): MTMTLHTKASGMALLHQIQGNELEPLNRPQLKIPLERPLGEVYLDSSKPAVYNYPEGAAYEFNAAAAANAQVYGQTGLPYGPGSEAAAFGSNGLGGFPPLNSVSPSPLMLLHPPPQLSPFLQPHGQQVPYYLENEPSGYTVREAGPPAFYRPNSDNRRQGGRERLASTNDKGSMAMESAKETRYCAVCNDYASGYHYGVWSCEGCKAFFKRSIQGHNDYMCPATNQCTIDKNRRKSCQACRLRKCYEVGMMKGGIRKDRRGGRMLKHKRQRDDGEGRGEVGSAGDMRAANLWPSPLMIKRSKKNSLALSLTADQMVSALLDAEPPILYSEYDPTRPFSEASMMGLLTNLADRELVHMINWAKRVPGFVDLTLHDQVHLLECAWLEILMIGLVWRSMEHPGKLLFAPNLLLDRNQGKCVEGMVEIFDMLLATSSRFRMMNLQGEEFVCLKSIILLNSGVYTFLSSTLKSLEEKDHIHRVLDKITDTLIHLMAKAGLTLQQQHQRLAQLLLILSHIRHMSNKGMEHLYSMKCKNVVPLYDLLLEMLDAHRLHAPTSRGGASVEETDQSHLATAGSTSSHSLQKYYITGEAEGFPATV

Assay [6] in a line: qHTS assay to identify small molecule agonists or antagonists of the thyroid stimulating hormone receptor (TSHR) signaling pathway - wild type cell line counter screen (AID 1259384; calls by dose curve). The procedure, abridged: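 Wild-type HEK293 cells were plated 18 h at 37 C/5% CO2, pin-dosed with compound plus Ro20-1724 medium, held 30 min at room temperature, then given cAMP-d2 and anti-cAMP-cryptate; fluorescence was read after 1 h. Fifteen concentrations, triplicate.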

Assay [7] addresses Thyrotropin receptor (Homo sapiens) (UniProt P16473). The assay is described as follows: qHTS assay to identify small molecule antagonists of the thyroid stimulating hormone receptor (TSHR) signaling pathway (AID 1259385; calls by dose curve; also: nearly all actives have a fitted effect of over 20% in size). The procedure, abridged: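 TSHR-HEK293 cells were plated and held 18 h at 37C/5% CO2, then given compound plus Ro20-1724 and stimulated with TSH at 1.5 ng/mL final. After 30 min at room temperature, cAMP was detected with cAMP-d2/anti-cAMP-cryptate (1 h) by fluorescence.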

Assay [8] addresses Progesterone receptor (Homo sapiens) (UniProt P06401). Briefly: qHTS assay to identify small molecule agonists of the progesterone receptor (PR) signaling pathway (AID 1346784; calls by dose curve; also: nearly all actives have a fitted effect of over 30% in size). In short, it runs like this:
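Compounds were tested for PR agonism in HEK 293T cells bearing a beta-lactamase gene under UAS control. Treatment lasted 16 hr at 37C; signal came from fluorescence of a FRET substrate.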

Assay [9] has the same target. The assay is described as follows: qHTS assay to identify small molecule antagonists of the progesterone receptor (PR) signaling pathway (AID 1346795; active = well fitted inhibition curve with a large enough effect in the signal ratio in the repeat runs, not every such curve was filed as active; the % refers to the signal ratio; also: potency is read from the fitted curve at half-maximal effect). In short, it runs like this:
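In HEK293T cells bearing the PR-UAS-bla reporter, compound effects on promegestone-driven (1 nM) beta-lactamase expression are assessed after 16 hr using a fluorescent FRET substrate incubated 2 hr at room temperature.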

A short description of assay [10]: qHTS assay to identify small molecule antagonists of the progesterone receptor (PR) signaling pathway - cell viability counter screen (AID 1346798). Also: nearly all actives have a fitted effect of over 50% in size. Also: potency is read from the fitted curve at half-maximal effect. In short, it runs like this:
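Following a 4 hr attachment, PR-UAS-bla HEK293T cells in charcoal-stripped FBS medium were exposed to compounds with R5020 for 16 hr; CellTiter-Glo was added and luminescence read after 30 min at room temperature.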

Assay [11] is described as follows: qHTS assay to identify small molecule agonists of the TGF-beta/Smad signaling pathway - cell viability counter screen (AID 1346829). Also: nearly all actives have a fitted effect of over 45% in size. Also: potency is read from the fitted curve at half-maximal effect. In short, it runs like this: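 CellTiter-Glo luminescence readout; SBE-bla HEK 293T cells, overnight plating, compound 5 hr at 37 C/5% CO2, then bla substrate 2 hr RT, then CellTiter-Glo 30 min RT.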
The nature of assay [12]: qHTS assay to identify small molecule agonists of the TGF-beta/Smad signaling pathway (AID 1346859; active = well fitted activation curve with a large enough effect in the signal ratio in the repeat runs, not every such curve was filed as active; the % refers to the signal ratio; also: series mostly up to about 77 µM). In short, it runs like this:
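Each well held 4,000 SBE-bla HEK 293T cells incubated overnight before compound addition; 5 hr later the cleavable FRET substrate went on for 2 hr at room temperature, and fluorescence was read at two emissions.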

Assay [13] addresses Thyrotropin-releasing hormone receptor (Homo sapiens) (UniProt P34981). Briefly: qHTS assay to identify small molecule antagonists of the thyrotropin-releasing hormone receptor (TRHR) signaling pathway (AID 1346877; active = well fitted inhibition curve with a large enough effect in the repeat runs, not every such curve was filed as active; also: series mostly up to about 51 µM). The procedure, abridged:
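In this cell-based calcium flux format, HEK293 cells expressing TRHR received test compound for 5 min before the agonist TRH (1 nM final). Dye loading lasted 2 h at 37 °C.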

Assay [14] shares this target. Briefly: qHTS assay to identify small molecule agonists of the thyrotropin-releasing hormone receptor (TRHR) signaling pathway (AID 1346891; calls by dose curve; also: series mostly up to about 58 µM). The procedure, abridged: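 Screening of agonists relied on calcium signalling in HEK293 cells expressing human TRHR: dye loading 2 h at 37 °C preceded compound addition and a 3-min fluorescence time course.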
Assay [15] addresses Estrogen receptor beta (Homo sapiens) (UniProt Q92731). The assay is described as follows: qHTS assay to identify small molecule antagonists of the estrogen receptor beta (ER-beta) signaling pathway (AID 1259378; active = well fitted inhibition curve with a large enough effect in the signal ratio in the repeat runs, not every such curve was filed as active; the % refers to the signal ratio). The procedure, abridged:
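ER-beta-UAS-bla HEK293T (GripTite) cells in 2% charcoal-stripped FBS medium were preincubated 6 hr at 37C, dosed with compound, then stimulated with 1 nM E2 (final) for 16 hr; beta-lactamase reporter read by B/G FRET fluorescence after 2 hr substrate loading.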

The nature of assay [16]: Human pregnane X receptor (PXR) small molecule agonists, qHTS cell viability counter screen (AID 1346977). Also: nearly all actives have a fitted effect of over 50% in size. Also: potency is read from the fitted curve at half-maximal effect. The procedure, abridged: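 Tox21 qHTS format; PXR-Luc HepG2, 2,000/well, charcoal-stripped FBS 5%. Cpd exposure 24hr. Read: CellTiter-Fluor fluorescence, multiplexed with luciferase.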
Assay [17] is described as follows: qHTS assay to identify small molecule antagonists of the estrogen receptor beta (ER-beta) signaling pathway - cell viability counter screen (AID 1259382). Also: nearly all actives have a fitted effect of over 55% in size. Also: potency is read from the fitted curve at half-maximal effect. The procedure, abridged:
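Tox21 10K library tested in qHTS format on ER-beta-bla HEK293T cells stimulated with 1nM E2; 16 hr treatment at 37C. Same-well CellTiter-Glo luminescence served as the cell viability measure.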

Assay [18] in a line: qHTS assay to identify small molecule agonists of the estrogen receptor alpha (ER-alpha) signaling pathway in the presence of an antagonist - cell viability counter screen (AID 1259386).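 Also: cells exposed to compounds for 22 h at 37 °C before the viability read; nearly all actives have a fitted effect of over 30% in size.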 Also: potency is read from the fitted curve at half-maximal effect. The procedure, abridged: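 Fluorescent CellTiter-Fluor viability signal from VM7Luc4E2 cells, with the reagent added during the final hour of a 22hr compound exposure at 37C in the presence of 10.0nM ICI-182,780.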

Assay [19] in a line: qHTS assay to identify small molecule agonists of the progesterone receptor (PR) signaling pathway - cell viability counter screen (AID 1346799; calls by dose curve; also: nearly all actives have a fitted effect of over 45% in size; also: potency is read from the fitted curve at half-maximal effect). In short, it runs like this: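 Here, 3,000 PR-UAS-bla HEK293T cells per well were treated with compounds for 16 hr after a 6 hr preincubation at 37C and 5% CO2; cell viability is the CellTiter-Glo luminescence signal.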
A short description of assay [20]: qHTS assay to identify small molecule antagonists of the TGF-beta/Smad signaling pathway - cell viability counter screen (AID 1346824). Also: nearly all actives have a fitted effect of over 50% in size. Also: potency is read from the fitted curve at half-maximal effect. In short, it runs like this:
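SBE-bla HEK 293T cells were plated overnight at 37 C, then given compounds in DMSO plus TGF-beta1 (added as 0.25 ng/mL solution) for 5 hr. After the bla read, CellTiter-Glo was added to the same wells and luminescence read after 30 min at room temperature.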

Where “and” joins values, the source holds several entries; their conditions need not be identical. Equal values may be shown once. Inconclusive results are not listed. Some compounds were tested as several samples or in several runs, with calls that do not always agree. Calls of active or inactive are those of the source. Unless noted, calls follow the shape of the dose curve; as a rule, active = well fitted curve in the direction sought with a large enough effect in the repeat runs; inconclusive = weak or mixed curves; inactive = no such curve, though single readings can be large; an effect the other way counts as inactive or inconclusive.

Chain of Thyrotropin-releasing hormone receptor (Homo sapiens) (P34981 whole entry, looked up): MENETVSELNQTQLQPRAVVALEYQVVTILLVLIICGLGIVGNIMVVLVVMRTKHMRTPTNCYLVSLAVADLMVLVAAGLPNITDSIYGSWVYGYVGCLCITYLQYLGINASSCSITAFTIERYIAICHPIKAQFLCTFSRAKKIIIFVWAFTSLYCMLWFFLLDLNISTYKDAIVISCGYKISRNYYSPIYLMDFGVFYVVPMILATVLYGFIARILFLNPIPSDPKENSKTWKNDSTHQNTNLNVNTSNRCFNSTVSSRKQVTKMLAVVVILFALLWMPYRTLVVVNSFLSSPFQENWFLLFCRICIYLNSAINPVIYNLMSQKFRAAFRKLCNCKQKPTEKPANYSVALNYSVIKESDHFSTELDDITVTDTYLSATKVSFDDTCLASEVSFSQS
Chain of Thyrotropin receptor (Homo sapiens) (P16473 whole entry, looked up): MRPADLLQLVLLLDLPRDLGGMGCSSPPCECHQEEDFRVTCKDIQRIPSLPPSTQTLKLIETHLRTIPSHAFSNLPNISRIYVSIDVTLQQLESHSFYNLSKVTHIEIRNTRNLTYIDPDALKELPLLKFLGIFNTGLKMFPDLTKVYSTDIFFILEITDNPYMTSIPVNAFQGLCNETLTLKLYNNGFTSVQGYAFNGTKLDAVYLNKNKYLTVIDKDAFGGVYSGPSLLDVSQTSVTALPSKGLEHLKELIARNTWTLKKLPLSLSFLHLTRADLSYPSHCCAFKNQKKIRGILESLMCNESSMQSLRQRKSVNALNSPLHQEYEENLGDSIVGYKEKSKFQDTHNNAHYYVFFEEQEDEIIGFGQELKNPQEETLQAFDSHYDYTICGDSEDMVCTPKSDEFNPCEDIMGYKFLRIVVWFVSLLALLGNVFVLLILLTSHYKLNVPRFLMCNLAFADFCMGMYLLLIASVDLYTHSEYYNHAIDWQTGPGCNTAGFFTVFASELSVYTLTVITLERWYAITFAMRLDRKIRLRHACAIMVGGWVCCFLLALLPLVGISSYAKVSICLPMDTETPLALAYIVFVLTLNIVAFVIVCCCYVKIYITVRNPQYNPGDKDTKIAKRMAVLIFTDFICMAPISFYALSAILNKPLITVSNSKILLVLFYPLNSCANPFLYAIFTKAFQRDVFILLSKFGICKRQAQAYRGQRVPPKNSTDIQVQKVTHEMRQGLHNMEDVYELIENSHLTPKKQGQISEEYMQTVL
Chain of Progesterone receptor (Homo sapiens) (P06401 whole entry, looked up): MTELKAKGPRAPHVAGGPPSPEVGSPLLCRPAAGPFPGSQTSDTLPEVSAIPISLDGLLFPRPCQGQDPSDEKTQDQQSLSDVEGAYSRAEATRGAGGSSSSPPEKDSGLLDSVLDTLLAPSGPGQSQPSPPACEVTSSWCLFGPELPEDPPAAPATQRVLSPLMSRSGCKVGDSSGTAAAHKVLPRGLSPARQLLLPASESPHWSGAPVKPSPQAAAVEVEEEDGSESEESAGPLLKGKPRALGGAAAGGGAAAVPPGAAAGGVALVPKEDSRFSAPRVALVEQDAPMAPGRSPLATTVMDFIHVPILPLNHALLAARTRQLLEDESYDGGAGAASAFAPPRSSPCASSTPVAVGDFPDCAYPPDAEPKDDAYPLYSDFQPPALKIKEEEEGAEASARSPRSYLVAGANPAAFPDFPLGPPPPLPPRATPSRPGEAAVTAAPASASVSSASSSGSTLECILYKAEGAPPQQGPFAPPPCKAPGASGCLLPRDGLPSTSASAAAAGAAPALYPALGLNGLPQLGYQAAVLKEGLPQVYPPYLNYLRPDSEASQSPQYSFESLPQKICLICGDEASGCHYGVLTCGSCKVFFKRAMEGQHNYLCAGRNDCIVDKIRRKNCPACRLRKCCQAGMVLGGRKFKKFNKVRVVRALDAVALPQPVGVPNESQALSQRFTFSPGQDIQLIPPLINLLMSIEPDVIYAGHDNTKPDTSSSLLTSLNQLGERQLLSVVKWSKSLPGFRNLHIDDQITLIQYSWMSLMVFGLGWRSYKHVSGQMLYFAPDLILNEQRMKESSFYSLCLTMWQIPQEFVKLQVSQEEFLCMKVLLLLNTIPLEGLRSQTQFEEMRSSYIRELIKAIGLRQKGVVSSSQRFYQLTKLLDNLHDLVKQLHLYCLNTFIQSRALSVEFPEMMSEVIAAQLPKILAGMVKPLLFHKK
Chain of Androgen receptor (Homo sapiens) (P10275 whole entry, looked up): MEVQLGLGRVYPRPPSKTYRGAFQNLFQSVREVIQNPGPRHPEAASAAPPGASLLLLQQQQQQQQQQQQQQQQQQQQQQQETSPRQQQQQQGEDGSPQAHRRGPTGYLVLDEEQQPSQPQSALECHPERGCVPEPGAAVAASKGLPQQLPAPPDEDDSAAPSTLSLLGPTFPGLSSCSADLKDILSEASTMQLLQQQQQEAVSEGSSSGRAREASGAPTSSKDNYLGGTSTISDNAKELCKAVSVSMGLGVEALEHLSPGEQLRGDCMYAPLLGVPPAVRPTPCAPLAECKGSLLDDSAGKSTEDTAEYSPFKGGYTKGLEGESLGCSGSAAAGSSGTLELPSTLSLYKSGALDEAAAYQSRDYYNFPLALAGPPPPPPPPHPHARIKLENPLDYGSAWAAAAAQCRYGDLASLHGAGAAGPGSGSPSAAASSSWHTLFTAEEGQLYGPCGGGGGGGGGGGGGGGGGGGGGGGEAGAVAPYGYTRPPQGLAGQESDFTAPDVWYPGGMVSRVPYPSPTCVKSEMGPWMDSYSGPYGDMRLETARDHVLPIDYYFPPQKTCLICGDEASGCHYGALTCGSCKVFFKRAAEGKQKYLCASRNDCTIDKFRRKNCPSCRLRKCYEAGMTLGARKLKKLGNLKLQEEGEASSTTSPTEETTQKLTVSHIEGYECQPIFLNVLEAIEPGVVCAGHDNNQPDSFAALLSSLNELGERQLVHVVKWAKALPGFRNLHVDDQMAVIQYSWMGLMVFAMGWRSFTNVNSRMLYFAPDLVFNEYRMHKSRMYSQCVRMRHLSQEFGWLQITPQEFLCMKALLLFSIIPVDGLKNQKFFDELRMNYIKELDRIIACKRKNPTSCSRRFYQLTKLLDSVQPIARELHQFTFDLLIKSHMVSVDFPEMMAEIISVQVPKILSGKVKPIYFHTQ

`CC(C)Oc1cc(-n2nc(C(C)(C)C)oc2=O)c(Cl)cc1Cl`: the Potency entry in [1], in assay [2], in assay [3], in assay [4], in assay [5] and in [8] was “inactive” each time. Moreover, the Potency entry in assay [10], in assay [11], in assay [13] and in assay [14] was “inactive” in each case. For the same compound, the compound was called inactive in assay [6], in [7] and in [12]. The Potency in [9] was 24 µM (active) and 24.3 µM (active).

On to `Nc1cccnc1`, for which the Potency result in assay [1], in assay [15], in assay [3], in assay [5], in [8] and in assay [9] was “inactive” in each case. Also, the Potency result in [10], in [11], in [13], in [14] and in assay [16] was “inactive” in each case. Also, the result in assay [6], in assay [7] and in assay [12] was inactive.

As to `Cc1ccc2c(c1N)C(=O)c1ccccc1C2=O`, the Potency result in assay [15], in assay [17], in [8], in [10], in assay [19] and in assay [20] was “inactive” throughout. Further, the Potency result in [11], in assay [13] and in [14] was “inactive” in each case. In addition, the Potency was 27 µM (active) in assay [2]; 30.3 µM (active) in assay [3]; 6.04 µM (active) and inactive in [5]; 27 µM (active) and 27.3 µM (active) in assay [18]; 19.1 µM (active) and 27.3 µM (active) in assay [16]. Moreover, the result in [6], in assay [7] and in assay [12] was inactive.

As for `CCCCN(CCCC)N=O`, the Potency result in assay [1], in assay [2], in [3], in assay [17], in [5] and in [8] was “inactive” throughout. The Potency entry in assay [9], in [10], in assay [19], in [11], in assay [13] and in assay [14] was “inactive” throughout. Also, the Potency result in assay [16] was “inactive”. Also, the compound was called inactive in [6], in assay [7] and in [12].

With `O=C(Nc1ccc(Br)cc1)c1cc(Br)cc(Br)c1O`, the Potency entry in [1], in [13] and in assay [14] was “inactive” throughout. In addition, the Potency in assay [2] is 21.6 µM (active) and 19.3 µM (active) and 29.8 µM (active); in assay [3], 19.3 µM (active) and 29.8 µM (active); in assay [17] it was 24.3 µM (active); in assay [5] it was 2.42 µM (active) and inactive; in [10] it was 12.1 µM (active) and 21.7 µM (active); in [20], 30.8 µM (active) and 21.9 µM (active) and 19 µM (active). The Potency in assay [11] is 24.5 µM (active) and 43.6 µM (active) and 23.9 µM (active); in assay [16] it was 6.31 µM (active) and 8.63 µM (active) and 10.6 µM (active). Also, the result in assay [6] and in assay [7] was inactive.

With `O=P(Oc1ccccc1)(Oc1ccccc1)Oc1ccccc1`, the Potency result in assay [1], in assay [2], in [5], in [8], in [10] and in assay [19] was “inactive” in each case. Besides, the Potency result in [20], in assay [11], in assay [13], in assay [14] and in [16] was “inactive” throughout. Further, the Potency in [3] was 34.4 µM (active). Besides, the outcome in [6], in assay [7] and in [12] was inactive.

With `CN(C)C(=O)Nc1ccc(Cl)cc1`, the Potency result in [1], in assay [15], in assay [3], in [17], in assay [8] and in assay [9] was “inactive” each time. For the same compound, the Potency entry in assay [10], in [11] and in assay [16] was “inactive” each time. In addition, the call in [6], in [7] and in assay [12] was inactive.

Turning to `Nc1ccc(Cl)c(Cl)c1`, the Potency entry in assay [1], in assay [15], in [3], in assay [17], in assay [18] and in assay [8] was “inactive” each time. The Potency entry in assay [10], in assay [20], in assay [11], in assay [13], in assay [14] and in [16] was “inactive” in each case. Besides, the call in assay [6], in assay [7] and in assay [12] was inactive.

Turning to `Cc1c(COC(=O)[C@@H]2[C@H](/C=C(\Cl)C(F)(F)F)C2(C)C)cccc1-c1ccccc1`, the Potency result in [1], in [15], in assay [3], in assay [5], in assay [8] and in assay [9] was “inactive” each time. Moreover, the Potency result in assay [20], in assay [11] and in assay [16] was “inactive” in each case. In addition, the compound was classed as inactive in assay [6] and in assay [7].

For the compound `CCOC(=S)S`, the Potency result in assay [1], in [20], in assay [11] and in [16] was “inactive” each time. In addition, the Potency was 10.3 µM (active) in assay [3], 4.86 µM (active) in [10] and 4.86 µM (active) in assay [19]. Moreover, the result in [6], in assay [7] and in [12] was inactive.

`NCc1cccnc1`: the Potency entry in assay [2], in [3], in assay [17], in assay [5], in [8] and in assay [9] was “inactive” each time. Also, the Potency entry in [10], in assay [19], in assay [20], in assay [11], in [13] and in [14] was “inactive” each time. In addition, the Potency result in assay [16] was “inactive”. The compound was called inactive in assay [6] and in assay [7].

Turning to `Clc1nc(Cl)nc(Cl)n1`, the Potency result in assay [2], in assay [3], in assay [5], in [18], in [8] and in [9] was “inactive” in each case. Also, the Potency entry in assay [10], in assay [19], in [20], in assay [11], in assay [13] and in [14] was “inactive” in each case. Also, the Potency result in [16] is “inactive”.
